Experimental data from PubChem BioAssay AID1159580 (chemical genetic matrix, 2015).
Several values for one entry are separate records, joined by “and”; a condition that tells them apart may be missing. Identical values can stand only once. Hit rate of the full screen: of about 5,500 compounds, about 2,000 (36%) were called active. Roughly 18% stayed inconclusive and do not appear here. Rule as the data show it: active = normalized growth mostly below about 0.91 (no sharp cut-off); inconclusive = no clear call, values can overlap the other calls; inactive = mostly above about 0.92. This is one part of the list.

Test: chemical genetic growth profiling, strain panel (AID 1159580);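 also: tested at 20 µM; growth read once vehicle control cultures reached saturation at 30 °C; 1 = growth at the plate median or of vehicle wells; lower values mean less growth of the strain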
Conditions: S. cerevisiae deletion strains, growth OD
[1] = locus YAL013W, strain DEP1, hits give low values
[2] = locus YBR229C, strain ROT2, hits give low values
[3] = locus YDL101C, strain DUN1, hits give low values
[4] = locus YDR150W, strain NUM1, hits give low values
[5] = locus YEL061C, strain CIN8, hits give low values
[6] = locus YGR078C, strain PAC10, hits give low values
[7] = locus YGR229C, strain SMI1, hits give low values
[8] = locus YHR030C, strain SLT2, hits give low values
[9] = locus YHR087W, strain rtc3, hits give low values
[10] = locus YJL187C, strain SWE1, hits give low values
[11] = locus YJR043C, strain POL32, hits give low values
[12] = locus YJR075W, strain HOC1, hits give low values
[13] = locus YLR039C, strain RIC1, hits give low values
[14] = locus YLR058C, strain SHM2 (second series), hits give low values
[15] = locus YLR085C, strain ARP6, hits give low values
[16] = locus YLR262C, strain YPT6, hits give low values
[17] = locus YML094W, strain GIM5, hits give low values
[18] = locus YMR219W, strain ESC1, hits give low values
[19] = locus YMR263W, strain SAP30, hits give low values
[20] = locus YNL153C, strain GIM3, hits give low values
[21] = locus YNL298W, strain CLA4 (second series), hits give low values
[22] = locus YNL322C, strain KRE1, hits give low values
[23] = locus YNR030W, strain Alg12, hits give low values
[24] = locus YPL055C, strain LGE1, hits give low values
[25] = locus YPL241C, strain CIN2, hits give low values
[26] = locus YPR135W, strain CTF4, hits give low values

Measured: normalized growth

O=[N+]([O-])c1ccc2c(c1)NC(c1ccc([N+](=O)[O-])s1)O2 (centres undefined)
active: [1] 0.0563 | [2] 0.0525 | locus YCL061C, strain MRC1, hits give low values 0.0508 | [3] 0.0673 | locus YDL134C, strain PPH21, hits give low values 0.0453 | [4] 0.0493 | [5] 0.049 | locus YGR052W, strain FMP48, hits give low values 0.104 | [6] 0.0481 | [7] 0.0516 | [8] 0.0641 and 0.114 | locus YHR079C, strain IRE1, hits give low values 0.11 | locus YHR082C, strain KSP1, hits give low values 0.106 | [9] 0.0539 | locus YJL095W, strain BCK1, hits give low values 0.1 | [10] 0.0478 | [11] 0.0509 | locus YJR066W, strain TOR1, hits give low values 0.1 | [12] 0.0918 | locus YKL171W, strain NNK1, hits give low values 0.387 | locus YKL203C, strain TOR2, hits give low values 0.0984 | [13] 0.0606 | [14] 0.0478 | [15] 0.0638 | locus YLR113W, strain HOG1, hits give low values 0.187 | [16] 0.0626 | [17] 0.0601 | [18] 0.0484 | [19] 0.0575 | [20] 0.0476 | locus YNL183C, strain NPR1, hits give low values 0.108 | locus YNL207W, strain RIO2, hits give low values 0.107 | [21] 0.0735 | [22] 0.0534 | [23] 0.063 | locus YOR119C, strain RIO1, hits give low values 0.0996 | locus YOR231W, strain MKK1, hits give low values 0.101 | [24] 0.0657 | [25] 0.0629 | locus YPL256C, strain CLN2, hits give low values 0.17 | [26] 0.149

CN1c2ccccc2C(=O)NC1c1ccc([N+](=O)[O-])s1 (centres undefined)
inactive: [1] 1 | [2] 0.988 | [3] 1.02 | [4] 1 | [5] 0.967 | [6] 1.02 | [7] 0.989 | [8] 1 | [9] 0.991 | [10] 0.996 | [11] 1.01 | [12] 1.02 | [13] 1.02 | [14] 0.995 | [15] 1.03 | [16] 1.05 | [17] 0.989 | [18] 0.995 | [19] 1 | locus YMR307W, strain GAS1, hits give low values 1.01 | [20] 1.02 | [21] 1.01 | [22] 0.995 | [23] 0.988 | [24] 0.971 | [25] 1 | [26] 1.05

Cc1ccc([N+](=O)[O-])cc1S(=O)(=O)N(C)C
inactive: locus YAL040C, strain CLN3, hits give low values 0.984 | locus YCL061C, strain MRC1 (second series), hits give low values 1 | [4] 1.03 | locus YDR363W, strain ESC2, hits give low values 0.972 | locus YER002W, strain NOP16, hits give low values 1 | [20] 0.846 | locus YNL175C, strain NOP13, hits give low values 0.996 | locus YNL197C, strain WHI3, hits give low values 0.926 | locus YNL224C, strain SQS1, hits give low values 0.979 | locus YOR083W, strain WHI5 (second series), hits give low values 0.955 | [25] 0.998
